Consider eight molecules from PubChem BioAssay (NCI).

Some test systems named below: NCI-H23 lung; NCI-H226 lung; NCI-H322M lung; HOP-62 NSCLC; HOP-92 NSCLC; NCI-H522 lung; A549/ATCC NSCLC; 786-0 renal; COLO 205 colon; DU-145 prostate; K-562 leukemia; MALME-3M melanoma; MDA-MB-231 breast; RXF 393 renal; SF-268 CNS; SF-295 CNS; SF-539 CNS; UACC-257 melanoma; M14 melanoma; NCI-H460 lung.
Experiment in all cases: NCI-60 one-dose screen, 48 h (100 = growth as untreated, 0 = no growth, -100 = all killed)
What all share (conditions): 10 µM unless noted

Compounds without any hit were thinned out: in the full panel of roughly 83,000, 20% have a hit.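 Method: cells in 96-well plates; compound added at one concentration; 48 h incubation; percent growth measured; values under 10 scored active.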 A number with no mark means an inactive call. Calls of active or inactive are those of the source.

As to `O=C(Nc1ccc2ncnc(Nc3cccc(C(F)(F)F)c3)c2c1)c1cccs1`, the growth with NCI-H23 lung was 30.2%; in the assay on NCI-H226 lung it was 67.6%; in the assay with NCI-H322M lung it was 40.7%; in the assay on HOP-62 NSCLC, 58.4%; in the assay with HOP-92 NSCLC, 67.6%; in the assay on NCI-H522 lung, 33.8%. Further, the growth is 32.4% with A549/ATCC NSCLC; 57% in the assay on 786-0 renal; 24.1% in the assay with COLO 205 colon; 39.6% in the assay with DU-145 prostate; 26.3% in the assay with K-562 leukemia; 106% in the assay on MALME-3M melanoma. The growth in the assay on MDA-MB-231 breast is 54.3%; in the assay on RXF 393 renal, 66.2%; in the assay on SF-268 CNS it was 51.4%; in the assay with SF-295 CNS it was 44%; with SF-539 CNS, 87.7%; in the assay with UACC-257 melanoma, 103%. Further, in the assay with M14 melanoma, the growth is 49.5%.
Take `O=C1C(=O)c2c(nc3ccc(Br)cn23)-c2ccccc21`: the growth in the assay with NCI-H23 lung was -38.7% (active); in the assay on NCI-H226 lung, -92.6% (active); in the assay with NCI-H322M lung, -96.6% (active); in the assay with HOP-62 NSCLC, -96.5% (active); with HOP-92 NSCLC, -75.3% (active); in the assay with NCI-H522 lung it was -72.6% (active). The growth in the assay on A549/ATCC NSCLC was -63.5% (active); with 786-0 renal, -96.9% (active); with COLO 205 colon, -82.4% (active); in the assay on DU-145 prostate it was -100% (active); in the assay with K-562 leukemia, -59.8% (active); in the assay with MALME-3M melanoma it was -97.9% (active). Moreover, the growth in the assay with MDA-MB-231 breast was -20.1% (active); in the assay on RXF 393 renal, -94.1% (active); in the assay with SF-268 CNS, -71.7% (active); in the assay with SF-295 CNS it was -100% (active); with SF-539 CNS it was -99.1% (active); in the assay with UACC-257 melanoma, -99% (active). The growth in the assay on M14 melanoma was -92.9% (active).
In the case of `COc1cc(C2=NN(C(C)=O)C(c3cccc(Nc4ccnc5cc(C(F)(F)F)ccc45)c3)C2)cc(OC)c1OC` (configuration not stated), the growth in the assay on NCI-H23 lung was 62.8%; with NCI-H226 lung, 66.5%; with NCI-H322M lung it was 68.3%; with HOP-62 NSCLC, 63.9%; in the assay on HOP-92 NSCLC, 25.3%; in the assay on NCI-H522 lung it was 55.7%. In addition, the growth in the assay on A549/ATCC NSCLC was 53.1%; with 786-0 renal it was 58.8%; in the assay on COLO 205 colon, 50.3%; in the assay on DU-145 prostate it was 55%; in the assay on K-562 leukemia, 36.8%; in the assay on MALME-3M melanoma, 78.9%. Moreover, the growth was 66.1% with MDA-MB-231 breast; 55.3% in the assay on RXF 393 renal; 52.6% in the assay with SF-268 CNS; 53.8% in the assay on SF-295 CNS; 76.6% in the assay on SF-539 CNS; 79% in the assay on UACC-257 melanoma. The growth with M14 melanoma is 29.7%.
As for `COc1cc2c(cc1OC)C(Sc1ccc(Cl)cc1)c1c(nc(N)c(C#N)c1N)O2` (configuration not stated), the growth in the assay on NCI-H23 lung is -20.2% (active); with NCI-H226 lung, 16.2%; with NCI-H322M lung, 42.1%; in the assay with HOP-62 NSCLC it was 63%; with HOP-92 NSCLC, 20.1%; in the assay on NCI-H522 lung, -67.6% (active). The growth with A549/ATCC NSCLC is 44.1%; in the assay on 786-0 renal, -17.1% (active); with COLO 205 colon it was -65.6% (active); in the assay with DU-145 prostate, 5.73% (active); with K-562 leukemia, 0.964% (active); in the assay with MALME-3M melanoma it was -28.6% (active). The growth with MDA-MB-231 breast is -20.1% (active); with RXF 393 renal, -65.4% (active); with SF-268 CNS, 35.7%; with SF-295 CNS, 43.8%; in the assay with SF-539 CNS, -21.9% (active); in the assay with UACC-257 melanoma, 22.5%. For the same molecule, in the assay on M14 melanoma, the growth is -21.2% (active).
For `CSc1nc(-c2cccs2)c2c(N)[nH]nc2n1`, the growth with NCI-H23 lung was 93.1%; in the assay with NCI-H226 lung, 104%; in the assay with NCI-H322M lung it was 92.8%; in the assay with HOP-62 NSCLC it was 87.9%; in the assay on HOP-92 NSCLC, 110%; in the assay on NCI-H522 lung, 83.3%. For the same molecule, the growth was 98.5% in the assay with A549/ATCC NSCLC; 91.4% in the assay with 786-0 renal; 112% in the assay with COLO 205 colon; 107% in the assay with DU-145 prostate; 88.4% in the assay on K-562 leukemia; 121% with MALME-3M melanoma. For the same molecule, the growth was 97.9% in the assay on MDA-MB-231 breast; 114% in the assay with RXF 393 renal; 105% with SF-268 CNS; 102% with SF-295 CNS; 93% with SF-539 CNS; 114% with UACC-257 melanoma. Also, the growth with M14 melanoma is 126%.
On to `C=C(C)[C@@H]1CC[C@]2(C(=O)N=C=S)CC[C@]3(C)[C@H](CC[C@@H]4[C@@]5(C)CCC(=O)C(C)(C)[C@@H]5CC[C@]43C)[C@@H]12`, for which the growth with NCI-H23 lung was 32.9%; in the assay with NCI-H226 lung, 48.8%; with HOP-62 NSCLC it was 30.1%; in the assay with NCI-H460 lung, 6.85% (active); in the assay on HOP-92 NSCLC, 18.2%; with NCI-H522 lung, 15.3%. Moreover, the growth with A549/ATCC NSCLC was 26.2%; with 786-0 renal it was 37.2%; in the assay on COLO 205 colon it was -19.1% (active); with DU-145 prostate it was 33.5%; in the assay on K-562 leukemia, 18.8%; in the assay on MALME-3M melanoma, 40.7%. The growth was 18% in the assay with MDA-MB-231 breast; 50.6% with RXF 393 renal; 36.5% in the assay on SF-268 CNS; 36% with SF-295 CNS; 31.8% with SF-539 CNS; 54.7% in the assay on UACC-257 melanoma. Also, in the assay with M14 melanoma, the growth was 39.3%.
Consider `C=C1C(=O)O[C@H]2[C@H]1CC/C(COC(=O)CCCCCCC(=O)OC/C1=C/CC[C@@]3(C)O[C@H]3[C@H]3OC(=O)C(=C)[C@@H]3CC1)=C\CC[C@@]1(C)O[C@@H]21`, for which the growth was 25.1% with NCI-H23 lung; 65.2% with NCI-H226 lung; 83.6% in the assay with HOP-62 NSCLC; 77.7% in the assay with NCI-H460 lung; 34% in the assay with HOP-92 NSCLC; -81% (active) with NCI-H522 lung. Moreover, the growth with A549/ATCC NSCLC is 97.2%; in the assay with 786-0 renal, 20.9%; with COLO 205 colon it was -64.6% (active); in the assay on DU-145 prostate it was 40.4%; with K-562 leukemia, 2.63% (active); in the assay with MALME-3M melanoma, -2.86% (active). The growth with MDA-MB-231 breast is -1.66% (active); with RXF 393 renal, -72.8% (active); with SF-268 CNS it was 54.2%; with SF-295 CNS it was 94.9%; in the assay on SF-539 CNS, 21.1%; in the assay on UACC-257 melanoma it was 70.7%. In the assay with M14 melanoma, the growth is 30.6%.
On to `COc1ccc(-c2cc(-c3nnc(SCC(=O)Nc4ccc(/C(C)=N\O)cc4)n3-c3ccccc3)c3cc(OC)ccc3n2)cc1`, for which the growth with NCI-H23 lung was 86.4%; in the assay on NCI-H226 lung, 86.1%; in the assay on HOP-62 NSCLC, 79.4%; in the assay on NCI-H460 lung, 83.9%; in the assay with HOP-92 NSCLC it was 78.4%; with NCI-H522 lung, 35.1%. For the same molecule, the growth was 51.2% with A549/ATCC NSCLC; 83.5% in the assay with 786-0 renal; 93.6% in the assay with COLO 205 colon; 85% in the assay with DU-145 prostate; 48% with K-562 leukemia; 105% with MALME-3M melanoma. For the same molecule, the growth in the assay with MDA-MB-231 breast was 46.1%; in the assay on RXF 393 renal, 83.6%; with SF-268 CNS, 71.4%; in the assay on SF-295 CNS it was 80.3%; with SF-539 CNS it was 82.6%; in the assay with UACC-257 melanoma, 71%. The growth in the assay with M14 melanoma is 70.1%.
